Values joined by “and” are separate entries in the source; they are usually repeats but may differ in a detail not shown here. Equal values may be shown once. Records with an inconclusive call do not appear. Where a call stands in place of a potency, no number is given. Active and inactive are the calls of the source. Calls follow the shape of the dose curve; as a rule, active = well fitted cell-killing curve with a large enough effect in the repeat runs; inconclusive = weak or mixed curves, or effect the other way; inactive = flat fitted curve, though single readings scatter.
Potency is read from the fitted curve at half-maximal effect.

The nature of this experiment: qHTS assay to identify small molecule antagonists of the estrogen receptor alpha (ER-alpha) signaling pathway using the BG1 cell line in the presence of 0.1 nM 17-beta-estradiol - cell viability counter screen (AID 1259241). Also: nearly all actives have a fitted effect of over 40% in size. The conditions noted are these: VM7Luc4E2 (BG1) viability, CellTiter-Fluor protease, 22 h, 0.1 nM estradiol agonist added; series mostly up to 92.4 µM. An excerpt: National Center for Advancing Translational Sciences [NCATS]
NIH Chemical Genomics Center [NCGC]
U.S. Environmental Protection Agency [EPA]
National Institutes of Environmental Health Sciences [NIEHS]
National Toxicology Program [NTP]
U.S. Food and Drug Administration [FDA]
Estrogen receptor (ER), a member of the nuclear hormone receptor plays an important role in development, metabolic homeostasis and reproduction. Two subtypes of ER, ER-alpha and ER-beta, have similar expression patterns with some uniqueness in both types. Endocrine disrupting chemicals (EDCs) and their interactions with steroid hormone receptors like ER causes disruption of normal endocrine function. Therefore, it is important to understand the effect of environmental chemicals in ER signaling pathway. For identifying ER antagonists, VM7Luc4E2 cell line was used to screen against Tox21 compound libraries.
VM7Luc4E2 cell line (provided by Denison MS, University of California) endogenously express full-length ER-alpha and is stably transfected with a plasmid containing four estrogen responsive elements (ERE) upstream of a luciferase reporter gene. The current screening for identification of ER-alpha inhibitors against Tox21 compound libraries used lower concentration (0.1 nM) of 17beta-Estradiol as a stimulator. The cytotoxicity of the Tox21 compound libraries against VM7Luc4E2 cell line was tested by measuring live-cell protease activity using CellTiter-Fluor assay in the same wells.
Tox21 Assay Protocol Summary:
VM7Luc4E2 cells were cultured in phenol red free assay medium containing 10% charcoal stripped FBS for 5 days prior to the assay. The cells were dispensed at 4,000 cells/well in 4 uL of assay medium into white wall/solid-bottom 1536-well plates (Corning Life Sciences, Corning, NY) using a Multidrop Combi (ThermoFisher Scientific, Waltham, MA) dispenser. After the assay plates were incubated at 37C and 5% CO2 for 24 hr, 23 nL of compounds dissolved in DMSO, positive controls or DMSO only was transferred to the assay plates by a Pintool station (Kalypsys, San Diego, CA). The transfer of compounds was followed by the addition of 1 uL of 0.1 nM (final concentration) agonist (17beta-Estradiol)/assay medium using a Flying Reagent Dispenser (FRD, Aurora Discovery, San Diego, CA). The plates were incubated at 37C and 5% CO2 for 22 hr. For cytotoxicity assay, 1 uL of CellTiter-Fluor reagent (Promega Corporation, Madison, WI) was added to each well using the FRD and after 30 min incubation at 37C and 5% CO2, The fluorescence intensity was measured using ViewLux plate reader (PerkinElmer, Shelton, CT).
For the compound `O=C(OCc1ccccc1)c1ccccc1`, the Potency entry is “inactive”. As for `CC(C)=CCC/C(C)=C/CO`, the Potency result was “inactive”. The result for `CCCCNC(=O)NS(=O)(=O)c1ccc(N)cc1` reads “inactive”. The result for `COC(=O)c1ccc(C=O)cc1` reads “inactive”. Take `COc1ccccc1O`: the Potency entry was “inactive”. For the compound `C=CCOC(=O)CC(C)C`, the Potency entry is “inactive”. Next, `NC(=O)OCC(COC(N)=O)c1ccccc1`: “inactive”; `COCC(C)N` (stereo not given): “inactive”; `Cc1cnc(NC(=O)C2=C(O)c3ccccc3S(=O)(=O)N2C)s1`: “inactive”. Next, `CCCCOCCOCCSC#N`: “inactive”. The result for `CCCCCCCC(=O)OCC(O)CO` (stereo not given) reads “inactive”; that for `C#C[C@]1(O)CC[C@H]2[C@@H]3CCC4=CC(=O)CC[C@@H]4[C@H]3CC[C@@]21CC`, “inactive”. In the case of `CCOC(=O)C(C)(C)Oc1ccc(Cl)cc1`, the Potency result is “inactive”. Next, `Cc1c(N(C)CS(=O)(=O)O)c(=O)n(-c2ccccc2)n1C`: “inactive”; `COC1=CC(=O)C[C@@H](C)[C@]12Oc1c(Cl)c(OC)cc(OC)c1C2=O`: “inactive”; `COc1cc2c(c(OC)c1OC)-c1ccc(OC)c(=O)cc1[C@@H](NC(C)=O)CC2`: “inactive”.

Take `O=C1OC(c2ccc(O)cc2)(c2ccc(O)cc2)c2ccccc21`: the Potency result is “inactive”. Next, `C[C@]12C=CC(=O)C=C1CC[C@@H]1[C@@H]2C(=O)C[C@@]2(C)[C@H]1CC[C@]2(O)C(=O)CO`: “inactive”; `C[C@]12C[C@H](O)[C@H]3[C@@H](CCC4=CC(=O)CC[C@@]43C)[C@@H]1CC[C@@H]2C(=O)CO`: “inactive”; `C=C(C)C(N)=O`: “inactive”.

On to `CCN1CCCC1=O`, for which the Potency entry is “inactive”. With `Cc1cccc(Nc2cc(Cl)nc(SCC(=O)O)n2)c1C`, the Potency result was “inactive”.

As for `O=C(O)Cc1cccc2ccccc12`, the Potency result is “inactive”. Take `COc1ccc(O)cc1`: the Potency result is “inactive”. In the case of `Nc1ccc(N=Nc2ccccc2)c(N)n1`, the Potency was 61.4 µM (active) and 30.6 µM (active). The result for `Cc1cccc(C)c1O` reads “inactive”. `c1ccc2[nH]c(-c3cscn3)nc2c1`: the Potency result is “inactive”. Next, `CCc1cc(C(N)=S)ccn1`: “inactive”.

Take `Cn1cnc2c1c(=O)[nH]c(=O)n2C`: the Potency entry was “inactive”. The result for `CC(C)(C)CC(C)(C)c1ccc(O)c(-n2nc3ccccc3n2)c1` reads “inactive”; that for `O=c1cc[nH]c(=O)[nH]1`, “inactive”. On to `CC(C)(C)NCC(O)c1ccc(O)c(CO)c1` (stereo not given), for which the Potency entry is “inactive”. In the case of `C=CC(=O)NC(C)(C)CS(=O)(=O)O`, the Potency result was “inactive”. On to `OC[C@@H](O)[C@@H](O)[C@H](O)[C@H](O)CO`, for which the Potency entry was “inactive”.

For the compound `CCOCCO`, the Potency result was “inactive”. Consider `CCN(CC)CCOC(=O)c1ccc(N)cc1`, for which the Potency result is “inactive”. Next, `C[C@]12CC[C@@H]3c4ccc(O)cc4C[C@@H](CCCCCCCCCS(=O)CCCC(F)(F)C(F)(F)F)[C@H]3[C@@H]1CC[C@@H]2O` (stereo not given in full): “inactive”; `CC1(C)O[C@@H]2[C@@H](CO[C@@]3(COS(N)(=O)=O)OC(C)(C)O[C@@H]23)O1`: “inactive”.

With `O=C(O)CCCCC1CCSS1` (stereo not given), the Potency entry is “inactive”. The result for `Nc1cccc(N)c1` reads “inactive”.

Values taken from PubChem BioAssay (Tox21).
